NS1 function inh – blocks influenza NS1 protein function | Potency, µM (top dose mostly 46.1 µM), inactives show at the top dose activity, positive = more growth | AID 2326 | 270,000 compounds, 0.4% hits; note: potency is the fitted concentration of half-maximal effect; actives are rising curves; nearly all actives have a fitted effect of over 50% in size
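S. cerevisiae expressing influenza A NS1, grown in glucose, washed, then diluted 1:100 into pH 6.0 -URA galactose medium with 23 nl compound. Growth recovery read as OD600; NS1-free strain serves as control.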
SARS PLpro yeast – blocks SARS-CoV papain-like protease in a yeast assay. S. cerevisiae expressing SARS-CoV PLpro, growth rescue. Potency, µM (top dose mostly 32.9 µM), inactives show at the top dose activity, positive = growth rescue, hits mostly activators. 330,000 compounds, 0.19% hits; note: potency is the fitted concentration of half-maximal effect; 0% is about no effect; nearly all actives have a fitted effect of over 55% in size
Pf growth 48h – inhibits P. falciparum growth in the first generation, 48 h | P. falciparum luciferase growth in erythrocytes, 48 h | Potency, µM (doses to about 28.7 µM), without a hit: at the highest dose activity change, negative = inhibition, usual class: inhibitors | 310,000 compounds, 5.9% hits; active = well fitted inhibition curve with a large enough effect; inconclusive = small, poorly fitted or top-dose-only effect, or another doubt; inactive = no such curve, though single readings can be large or run the other way; note: potency is the fitted concentration of half-maximal effect; % is set by controls: 0 for no effect and ±100 for the full control effect
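Cell-based growth assay: transgenic P. falciparum expressing firefly luciferase, cultured in red cells within RPMI 1640 containing 0.5% w/v Albumax, 24 mM bicarbonate and gentamycin. A drop in luciferase activity indicates inhibition.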
Shiga toxin inh – Shiga toxin inhibition; Vero cells, Shiga toxin protein synthesis inhibition reporter; inhibition, % at 38.7 µM; 290,000 compounds, 9.2% hits; AID 2315; in the data active = inhibition mostly above about 28%, no sharp cut-off; inactive = mostly below about 43%; note: 0% is about no effect
Cycloheximide cs – counter-screen hit for Shiga toxin inhibitors, cycloheximide; cell reporter, cycloheximide protein synthesis inhibition counterscreen; max response, %; 300,000 compounds, 12% hits; AID 2314; in the data active = max response mostly above about 13%, no sharp cut-off; inactive = mostly below about 14%; note: read at 38.3 µM for the half of the compounds with a filed dose; 0% is about no effect
Pf growth 96h – inhibits malaria parasite growth, 96 h; P. falciparum luciferase reporter growth, 96 h; Potency, µM (doses to about 28.7 µM), without a hit: top-dose activity change, negative = inhibition, hits mostly inhibitors; 320,000 compounds, 6.9% hits; active = well fitted inhibition curve with a large enough effect; inconclusive = small, poorly fitted or top-dose-only effect, or another doubt; inactive = no such curve, though single readings can be large or run the other way; note: potency is the fitted concentration of half-maximal effect; % is set by controls: 0 for no effect and ±100 for the full control effect
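Two parasite generations (96 h, 37 C, 5% CO2) of compound exposure in infected erythrocytes (0.05% parasitemia, 2% hematocrit). Luciferase-reporter P. falciparum; decreased luminescence indicates inhibited growth, aimed at apicoplast-acting delayed death.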
* = called active by the depositor; i = inactive; ? = inconclusive; / = not tested or not shown; [ ] = remark or other dose. A selection: hits, their analogues and other compounds. The true share with any hit is near 21%. Unless noted, calls come from the whole dose curve.

SMILES	NS1 function inh	SARS PLpro yeast	Pf growth 48h	Shiga toxin inh	Cycloheximide cs	Pf growth 96h
CN(CC(=O)Nc1ccc(F)c(F)c1F)C(=O)C1CCCO1 (stereo not given)	/	-16%	?	/	/	10%
Cc1cc(N2CCN(C)CC2)n2cc(-c3ccc(F)cc3)nc2n1	8%	1%	0%	-6	-2	-4%
Cc1occc1C(=O)N1CCN(C(c2ccccc2)c2ccccc2)CC1	-11%	-30%	1.3µM*	7	5	-2%
O=C1C2C3C=CC(C2C(=O)N1CCCO)C1C2C(=O)N(CCCO)C(=O)C2C31 (stereo not given)	9%	10%	/	-18	-2	-7%
CCCCCCCNC1=CC(=O)CC(c2ccccc2)C1 (stereo not given)	-12%	14%	9.3µM*	9	12	?
COc1ccc(NC(=O)Cc2nc3ccccc3[nH]2)cc1	?	8%	12µM*	-19	-4	?
O=S(=O)(Nc1cccc2ccccc12)N1CCCC1	-5%	-1%	-12%	-6	20	-11%
CCOC(=O)c1cccc(-[n+]2c(-c3ccccc3)cc(-c3ccccc3)cc2-c2ccccc2)c1	/	5%	1.9µM*	/	/	0.59µM*
CC(C)CCOc1ccc(CO[C@@H]2[C@H]3OC(C)(C)O[C@H]3O[C@@H]2C(O)CO)cc1 (stereo not given in full)	1%	2%	?	-14	0	0%
COc1ccc(CN2CCNC(=O)C2CC(=O)NC2CCCCCCC2)cc1OC (stereo not given)	17%	20%	12µM*	-3	-1	-8%
O=C/C(=C\Nc1ccccn1)c1nc2cc(Cl)ccc2o1	?	-66%	?	63*	47*	?
COC(=O)c1ccc(-c2ccc(/C=N/N3C(=O)C4C5C=CC(CC5)C4C3=O)o2)cc1 (stereo not given)	-3%	-1%	75%	37	35*	4%
CC(=O)N1c2ccc(S(=O)(=O)N3CCCC3C(=O)Nc3ccc(C)cc3)cc2CC1C (stereo not given)	-2%	-1%	1%	9	-2	?
COc1ccc(-c2ccc(C)cc2)cc1[C@H]1[C@@H]2C=CCC[C@@]2(C)C(=O)N1Cc1ccccc1	2%	-2%	12µM*	-11	-1	?
COc1ccc(C(=O)Nc2nnc(C(F)(F)F)s2)cc1	-98%	-3%	143%	98*	27*	/
COc1ccc(CCNC(=O)C(=O)N2CCCC2)cc1OC	2%	1%	33%	-6	0	11%
O=C1C=C(c2cc(F)ccc2F)C[C@@H](c2ccc(F)cc2)C1	/	-17%	2.3µM*	/	/	?
CC(=O)NC1=C(C#N)C(c2ccccc2)c2c(ccc3ccccc23)O1 (stereo not given)	-1%	-30%	/	-8	5	?
CCOC(=O)N1CCN(S(=O)(=O)c2ccc(OC)c(C(=O)N3CCCCC3)c2)CC1	-17%	7%	-20%	-9	-1	11%
CCOc1ccc(C(=O)NCCc2cnc[nH]2)cc1	-3%	0%	34%	22	13	46%
COc1cccc(N2CCN(CC(=O)Nc3nc4c(s3)CC(C)CC4)CC2)c1 (stereo not given)	-64%	-7%	-5%	-6	-2	?
CCc1ccc2[nH]c(=O)c(C3C(C#N)=C(N)Oc4c3ccc3cccnc43)cc2c1 (stereo not given)	-76%	?	?	-4	-3	?
CC1CCN(C(=O)CSc2nc3c(cnn3-c3ccccc3)c(=O)[nH]2)CC1	18%	4%	/	14	-3	?
CCN(CC)C(=O)Nc1ccc(C(=O)OC)cc1	2%	-3%	/	13	16*	99%
Cc1cc(SCC(=O)N/N=C/c2ccccc2C(=O)O)c(C)cc1Br	?	-1%	10%	-5	-1	41%
SMILES	NS1 function inh	SARS PLpro yeast	Pf growth 48h	Shiga toxin inh	Cycloheximide cs	Pf growth 96h
Cc1ccc(-c2cccc(C3CC=CC4C3C(=O)N(Cc3ccccc3)C4c3cc(C)ccc3F)c2)cc1 (stereo not given)	-1%	1%	4.7µM*	24	23	7.4µM*
CCn1c2ccccc2c2cc(NC(=O)C(=O)NCC3CCCO3)ccc21 (stereo not given)	-2%	4%	?	5	-2	-6%
CCc1nc(SCC(=O)c2ccc(C)c(C)c2)n[nH]1	-19%	3%	15%	70*	12	2%
CSc1ccc(C#N)cc1NC(=O)c1ccccc1C	/	1%	?	7	-2	?
Cc1ccc(/C=C2\CCC3=C2OC(N)=C(C#N)C3c2ccc(C)cc2)cc1 (stereo not given)	20%	-10%	?	13	-1	?
CCOC(=O)Cc1csc(NC(=O)Nc2ccc(OC(F)(F)F)cc2)n1	3%	0%	12µM*	45*	23*	9.3µM*
CC1CCCN(S(=O)(=O)c2ccccc2[N+](=O)[O-])C1 (stereo not given)	2%	1%	-2%	-12	0	1%
Cc1c(C)[n+](=O)c2c(n1[O-])CCCCC2	-4%	-3%	36%	-3	1	144%
